# Test results from the supplement of paper PMC10037445.
# Several values for one entry are separate records, joined by “and”; a condition that tells them apart may be missing. Identical values can stand only once. Whole data set: some 2,900 compounds, median “NF-kB SEAP reporter activity, fold change vs agonist alone” near 0.99, cut for the highest 2% near 2.6. Only a selection was taken, and the highest values are over-represented in it overall.
# Key:
# [1] = test system: RAW-Dual; experiment: NF-kB SEAP reporter activity, fold change vs agonist alone; higher = enhanced NF-kB activity; details: library stock concentration (final ~1000-fold dilution): 10 mM
# Procedure, shortened: (§1)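 After 50 nL of library stock was delivered by pin tool to RAW-Dual macrophages (50,000 cells/well, DMEM, 384-well plates), a PRR agonist was added 1 h later and the plates were kept at 37 °C, 5% CO2. Twenty hours later, IRF was read from supernatant by QuantiLuc luminescence and NF-κB by QuantiBlue absorbance at 620 nm. Reporter activity is stated as fold change over agonist-alone wells. Wells with IncuCyte confluency under 70% of agonist controls in both mask sets were counted as cytotoxic.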
# [2] = test system: RAW-Dual; experiment: NF-kB SEAP reporter activity, fold change vs agonist alone; cytotoxicity flag (confluency mask): not cytotoxic; library stock concentration (final ~1000-fold dilution): 10 mM; higher = enhanced NF-kB activity
# Procedure, shortened: as §1
# [3] = test system: RAW-Dual; experiment: NF-kB SEAP reporter activity, fold change vs agonist alone; cytotoxicity flag (confluency mask): cytotoxic (confluency <70% of control); library stock concentration (final ~1000-fold dilution): 10 mM; higher = enhanced NF-kB activity
# Procedure, shortened: as §1
# [4] = cytotoxicity flag (confluency mask): not cytotoxic, agonist: Imiquimod (TLR7) […]
# [5] = cytotoxicity flag (confluency mask): not cytotoxic, agonist: MPLA (TLR4) […]
# [6] = agonist: ODN 1826 (TLR9) 0.5 ug/mL
# [7] = agonist: Pam2CSK4 (TLR2/6) 0.1 ug/mL
# [8] = agonist: Pam3CSK4 (TLR2/1) 0.1 ug/mL
compound,measurement,setting,value
COc1cc(C)[nH]c(=O)c1CNC(=O)c1c(C)n(C(C)C2CCOCC2)c2ccccc12 (configuration not stated),NF-kB SEAP reporter activity,[1]; [4],0.902
same,NF-kB SEAP reporter activity,[1]; [5],1.02
same,NF-kB SEAP reporter activity,[2]; agonist: LPS (TLR4) 0.1 ug/mL,1.26
same,NF-kB SEAP reporter activity,[2]; [6],1.05
same,NF-kB SEAP reporter activity,[2]; [7],0.992
same,NF-kB SEAP reporter activity,[2]; [8],0.786
Cl[Te]1(Cl)(Cl)OCCO1.N,NF-kB SEAP reporter activity,[1]; [4],0.792
same,NF-kB SEAP reporter activity,[1]; [5],0.899
same,NF-kB SEAP reporter activity,[2]; agonist: LPS (TLR4) 0.1 ug/mL,1.39
same,NF-kB SEAP reporter activity,[2]; [6],0.846
same,NF-kB SEAP reporter activity,[2]; [7],0.912
same,NF-kB SEAP reporter activity,[2]; [8],1.28
CCCCCCC[n+]1ccc(-c2cc[n+](CCCCCCC)cc2)cc1,NF-kB SEAP reporter activity,[1]; [4],1.32
same,NF-kB SEAP reporter activity,[1]; [5],2.11
same,NF-kB SEAP reporter activity,[2]; agonist: LPS (TLR4) 0.1 ug/mL,3.95
same,NF-kB SEAP reporter activity,[2]; [6],1.17
same,NF-kB SEAP reporter activity,[2]; [7],1.02
same,NF-kB SEAP reporter activity,[2]; [8],1.14
CCCCCc1cc(O)cc(O)c1,NF-kB SEAP reporter activity,[1]; [5],0.946
same,NF-kB SEAP reporter activity,[2]; agonist: LPS (TLR4) 0.1 ug/mL,1.11
same,NF-kB SEAP reporter activity,[2]; [6],0.427
same,NF-kB SEAP reporter activity,[2]; [7],0.966
same,NF-kB SEAP reporter activity,[2]; [8],0.739
O=C([O-])C(Cl)Cl.[Na+],NF-kB SEAP reporter activity,[2]; agonist: LPS (TLR4) 0.1 ug/mL,1.11 and 0.906
same,NF-kB SEAP reporter activity,[2]; [6],1.14 and 0.982
same,NF-kB SEAP reporter activity,[2]; [7],1.11 and 0.989
same,NF-kB SEAP reporter activity,[2]; [8],1.19 and 1.32
CCNc1nc(Cl)nc(NC(C)C)n1,NF-kB SEAP reporter activity,[1]; [5],1.29
same,NF-kB SEAP reporter activity,[2]; agonist: LPS (TLR4) 0.1 ug/mL,1.55
same,NF-kB SEAP reporter activity,[2]; [6],1.4
same,NF-kB SEAP reporter activity,[2]; [7],1.5
same,NF-kB SEAP reporter activity,[2]; [8],1.67
COc1cc(C2c3cc4c(cc3C(O)C3COC(=O)C23)OCO4)cc(OC)c1OC (configuration not stated),NF-kB SEAP reporter activity,"[1]; cytotoxicity flag (confluency mask): cytotoxic (confluency <70% of control), agonist: Imiquimod (TLR7) […]",1.61
same,NF-kB SEAP reporter activity,"[1]; cytotoxicity flag (confluency mask): cytotoxic (confluency <70% of control), agonist: MPLA (TLR4) […]",1.92
same,NF-kB SEAP reporter activity,[3]; agonist: LPS (TLR4) 0.1 ug/mL,5.49
same,NF-kB SEAP reporter activity,[3]; [6],2.81
same,NF-kB SEAP reporter activity,[3]; [7],1.6
same,NF-kB SEAP reporter activity,[3]; [8],2.18
COc1ccc2c(c1OC)CN1CCc3cc4c(cc3C1C2)OCO4 (configuration not stated),NF-kB SEAP reporter activity,[1]; [5],1
same,NF-kB SEAP reporter activity,[2]; agonist: LPS (TLR4) 0.1 ug/mL,1.21
same,NF-kB SEAP reporter activity,[2]; [6],1.04
same,NF-kB SEAP reporter activity,[2]; [7],0.89
same,NF-kB SEAP reporter activity,[2]; [8],1.26
COc1cc(C2c3cc4c(cc3C(O)C3COC(=O)C23)OCO4)cc(OC)c1O (configuration not stated),NF-kB SEAP reporter activity,[1]; [4],2.53
same,NF-kB SEAP reporter activity,[1]; [5],2.24
same,NF-kB SEAP reporter activity,[2]; agonist: LPS (TLR4) 0.1 ug/mL,3.91
same,NF-kB SEAP reporter activity,[2]; [6],3.47
same,NF-kB SEAP reporter activity,[2]; [7],2.24
same,NF-kB SEAP reporter activity,[2]; [8],2.24
CC[N+](C)(CC)CCOC(=O)C(O)(c1ccccc1)c1ccccc1,NF-kB SEAP reporter activity,[1]; [5],1.01
same,NF-kB SEAP reporter activity,[2]; agonist: LPS (TLR4) 0.1 ug/mL,0.821
same,NF-kB SEAP reporter activity,[2]; [6],0.989
same,NF-kB SEAP reporter activity,[2]; [7],0.934
same,NF-kB SEAP reporter activity,[2]; [8],1.39
COc1cc(-n2c(S)nc3ccccc3c2=O)c(Cl)cc1Cl,NF-kB SEAP reporter activity,[1]; [4],0.851
same,NF-kB SEAP reporter activity,[1]; [5],0.953
same,NF-kB SEAP reporter activity,[2]; agonist: LPS (TLR4) 0.1 ug/mL,1.4
same,NF-kB SEAP reporter activity,[2]; [6],0.842
same,NF-kB SEAP reporter activity,[2]; [7],0.849
same,NF-kB SEAP reporter activity,[2]; [8],0.826
CCC1(c2c[nH]cn2)Cc2ccccc2C1.Cl,NF-kB SEAP reporter activity,[1]; [5],0.931
same,NF-kB SEAP reporter activity,[2]; agonist: LPS (TLR4) 0.1 ug/mL,0.796
same,NF-kB SEAP reporter activity,[2]; [6],0.745
same,NF-kB SEAP reporter activity,[2]; [7],0.9
same,NF-kB SEAP reporter activity,[2]; [8],0.997
CN1C2CCC1CC(=O)C2,NF-kB SEAP reporter activity,[1]; [4],1.66
same,NF-kB SEAP reporter activity,[1]; [5],1.16
same,NF-kB SEAP reporter activity,[2]; agonist: LPS (TLR4) 0.1 ug/mL,0.911
same,NF-kB SEAP reporter activity,[2]; [6],1.6
same,NF-kB SEAP reporter activity,[2]; [7],1
same,NF-kB SEAP reporter activity,[2]; [8],1.54
CCC1CN2CCC3(C(=O)Nc4ccccc43)C2CC1/C(=C\OC)C(=O)OC (configuration not stated),NF-kB SEAP reporter activity,[1]; [4],0.907
same,NF-kB SEAP reporter activity,[1]; [5],1.25
same,NF-kB SEAP reporter activity,[2]; agonist: LPS (TLR4) 0.1 ug/mL,1.1
same,NF-kB SEAP reporter activity,[2]; [6],0.873
same,NF-kB SEAP reporter activity,[2]; [7],0.87
same,NF-kB SEAP reporter activity,[2]; [8],0.852
